# Results reported in PubChem BioAssay.
# A number with no mark means an inactive call. Calls of active or inactive are those of the source.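 How the source made its calls: active means mean inhibition above 46.68%, the untreated control wells mean plus 3 SD; inactive means the rest.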
# Target: Nuclear receptor coactivator 1 (Homo sapiens) (UniProt Q15788)
# Experiment: SRC1 coactivator transcriptional activity inhibitors, confirmation, cell-based, luminescence, quadruplicate (AID 588820);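 further: 0% = DMSO wells and 100% = gossypol 36 µM treated wells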
# Conditions: HEK293 GAL4-SRC1 luciferase reporter, at 3.6 µM, active compounds read high
# Chain of Nuclear receptor coactivator 1 (Homo sapiens) (Q15788 whole entry, looked up): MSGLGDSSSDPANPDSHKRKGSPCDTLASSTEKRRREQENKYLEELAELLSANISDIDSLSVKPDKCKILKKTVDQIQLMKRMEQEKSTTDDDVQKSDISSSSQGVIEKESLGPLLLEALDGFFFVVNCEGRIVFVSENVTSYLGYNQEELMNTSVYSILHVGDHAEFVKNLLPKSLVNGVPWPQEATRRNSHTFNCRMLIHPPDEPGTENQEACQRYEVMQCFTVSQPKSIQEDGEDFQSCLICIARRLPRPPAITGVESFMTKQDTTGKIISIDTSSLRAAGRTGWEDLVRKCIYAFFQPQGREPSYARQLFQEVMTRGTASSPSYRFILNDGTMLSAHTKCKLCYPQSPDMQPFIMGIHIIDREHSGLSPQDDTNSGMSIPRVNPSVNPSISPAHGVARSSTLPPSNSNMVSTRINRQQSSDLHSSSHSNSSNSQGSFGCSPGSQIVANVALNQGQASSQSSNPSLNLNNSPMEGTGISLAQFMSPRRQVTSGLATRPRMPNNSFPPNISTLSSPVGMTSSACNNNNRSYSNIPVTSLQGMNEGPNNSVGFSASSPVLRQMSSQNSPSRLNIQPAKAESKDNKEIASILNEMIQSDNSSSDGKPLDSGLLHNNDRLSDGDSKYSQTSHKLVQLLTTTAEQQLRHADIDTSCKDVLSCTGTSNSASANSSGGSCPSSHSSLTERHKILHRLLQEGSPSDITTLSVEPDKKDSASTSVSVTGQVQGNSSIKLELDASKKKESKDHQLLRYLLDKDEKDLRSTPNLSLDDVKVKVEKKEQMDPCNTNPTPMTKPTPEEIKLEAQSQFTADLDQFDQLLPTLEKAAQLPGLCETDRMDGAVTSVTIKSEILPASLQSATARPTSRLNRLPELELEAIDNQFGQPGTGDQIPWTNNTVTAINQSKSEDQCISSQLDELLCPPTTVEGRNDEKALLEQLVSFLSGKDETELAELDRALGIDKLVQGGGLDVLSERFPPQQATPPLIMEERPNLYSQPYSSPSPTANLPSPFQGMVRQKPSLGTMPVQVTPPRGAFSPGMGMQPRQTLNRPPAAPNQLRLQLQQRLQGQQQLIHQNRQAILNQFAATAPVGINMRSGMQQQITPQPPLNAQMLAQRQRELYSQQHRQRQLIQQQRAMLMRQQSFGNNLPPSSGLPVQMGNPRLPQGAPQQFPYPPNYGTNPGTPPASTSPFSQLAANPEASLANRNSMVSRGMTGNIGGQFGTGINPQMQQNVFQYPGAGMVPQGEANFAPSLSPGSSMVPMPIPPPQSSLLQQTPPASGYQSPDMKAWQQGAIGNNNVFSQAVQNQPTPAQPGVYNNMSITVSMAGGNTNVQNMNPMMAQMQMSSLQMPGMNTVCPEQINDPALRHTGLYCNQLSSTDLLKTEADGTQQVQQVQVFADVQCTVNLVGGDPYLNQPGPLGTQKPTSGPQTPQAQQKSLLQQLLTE
row,Structure (SMILES),inhibition
1,Nc1ccc(C(=O)N/N=C\c2cc(N=Nc3cccc4ccccc34)ccc2O)cc1,14.5%
2,COc1ccc(-c2csc(NC(=O)c3ccccc3NS(=O)(=O)c3ccc(F)c(F)c3)n2)cc1,55% (active)
3,COc1ccc(/C=N/NC(=S)Nc2ccccc2[N+](=O)[O-])cc1O,-91.8%
4,Nc1ccc2c(c1)C(=O)C(=O)c1ccccc1-2,87% (active)
5,CCN1/C(=C/C=C/c2oc3ccc(-c4ccccc4)cc3[n+]2CC)Oc2ccc(-c3ccccc3)cc21,71.9% (active)
6,O=C1C(Nc2ccccc2)=C/C(=N/S(=O)(=O)c2cccs2)c2ccccc21,44.6%
7,COc1ccc(S(=O)(=O)/N=C2\C=C(Nc3ccc(O)cc3)C(=O)c3ccccc32)cc1,85% (active)
8,Cc1cc(C)nc(SCc2ccc(C(=O)N/N=C/c3cccc(O)c3O)cc2)n1,27.1%
9,Cc1ccc(C(C)C)c(OCc2ccc(C(=O)N/N=C/c3ccc(O)cc3O)cc2)c1,67% (active)
10,O=c1c2ccccc2nc(N/N=C/c2c(O)ccc3ccccc23)n1O,20.9%
11,Cc1ccc(C(C)C)c(OCc2ccc(C(=O)N/N=C/c3cccc(O)c3O)cc2)c1,40.4%
12,Cn1nc(-c2ccccn2)nc2c(=O)n(C)c(=O)nc1-2,3.11%
13,CCN(CC)S(=O)(=O)c1ccc(N/N=C/c2ccc(O)cc2O)nc1,63.5% (active)
14,COC(=O)c1cc(C)nc2c1C(=O)C(=O)C=C2N1CCOCC1,-43.5%
15,Oc1ccccc1N=Nc1nc(-c2ccccc2)c(-c2ccccc2)[nH]1,76.5% (active)
16,COc1cccc(N2CCN(c3ncnc4c3[nH]c3ccc(F)cc34)CC2C)c1 (stereo unspecified),86.7% (active)
